Measured values taken from PubChem BioAssay AID624351 (Southern Research Specialized Biocontainment Screening …, 2012).
Out of some 2,400 compounds screened, about 1,400 (58%) were called active.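 How the source made its calls: active means inhibition of 30% or more at any tested dose; inconclusive means primary hits over the limit that were never retested; inactive means the rest.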 The set was probably picked from earlier hits. The list shows a part of the results.

Test: ADP Hunter readout inhibition without MgcRacGAP – biochemical, coupled enzyme counter-screen, artefact control for MgcRacGAP inhibitor project, dose response (AID 624351);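 further: signal is the ADP detection kit reading of free GDP without any GAP enzyme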;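 on inhibition: 0% = median positive control wells and 100% = median negative control wells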
Conditions: fluorescence, no MgcRacGAP; series mostly up to 80 µM; inhibition: at the top concentration
For `COc1ccc(NS(=O)(=O)c2cccc(C(=O)NN=Cc3ccc(O)c(OC)c3)c2)cc1`, the “inhibition” value was 16.8% (inactive).
With `Nc1c(/C=C2/C=CC(=O)C(O)=C2)c(=O)nc2sc(CC(=O)N3CCOCC3)nn12` the IC50 was 67.8 µM (active).
In the case of `CCOC(=O)CSc1nc(N)c(C(=O)Nc2ccc(N(C)C)cc2)s1`, the IC50 is reported as 32.8 µM (active).
For `Cc1ccc(Cl)cc1-c1ccc(C=Nc2ccc(N3CCOCC3)cc2)o1`, the IC50 was 11.4 µM (active).
For `CCN(CC)CC(=O)NN(Cc1ccccc1)c1ccccc1`, the “inhibition” value was 18.2% (inactive).
With `COc1cc(/C=N/NC(=O)CCN2CCN(C(c3ccccc3)c3ccccc3)CC2)ccc1O` the IC50 was 53.4 µM (active).
With `CCOC(=O)c1c(N)sc2c1CCS(=O)(=O)C2` the “inhibition” value was 6.6% (inactive).
For `CCCC(=Nc1ccc(N)cc1)C1=C(O)C(C(=O)OC)C(C)(C)CC1=O` (configuration not stated), the IC50 was 14.8 µM (active).
In the case of `CCOc1ccccc1CN1CCC(N2CCOCC2)CC1`, the “inhibition” value is reported as 20.6% (inactive).
In the case of `COc1cc(/C=C/C(=O)OCC(=O)NCc2ccc(F)cc2)ccc1O`, the IC50 is reported as 40 µM (active).
With `O=C(C1=C(O)C(=O)N(c2nc3ccc(Cl)cc3s2)C1c1ccco1)c1ccco1` (configuration not stated) the “inhibition” value was 4.28% (inactive).
With `NC1=NC(=O)S/C1=C\c1ccc(O)cc1` the IC50 was 20.2 µM (active).
With `O=C1/C(=C\c2ccc(O)cc2)SC(=S)N1/N=C/c1ccc(O)cc1` the IC50 was 72.7 µM (active).
For `CCOc1cc(-c2nc3ccccc3s2)ccc1O`, the IC50 was 48.6 µM (active).
In the case of `COc1cc(/C=N/Nc2cc(C)nc(NS(=O)(=O)c3ccccc3)n2)ccc1O`, the IC50 is reported as 41 µM (active).
For `Brc1ccc(OCCCN2CCOCC2)cc1`, the “inhibition” value was 17.2% (inactive).
In the case of `CN(C)c1ccc2cc(S(=O)(=O)O)cc(O)c2c1`, the IC50 is reported as 75 µM (active).
In the case of `COc1cc(/C=C/C(=O)OCC(=O)NC2CCS(=O)(=O)C2)ccc1O` (configuration not stated), the IC50 is reported as 43.2 µM (active).
With `Cc1ccccc1C(=O)Nc1ccc(N2CCCC2)cc1` the IC50 was 70.8 µM (active).
For `COc1cc(/C=N\NC(=O)C2CC3C=CC2C3)ccc1O` (configuration not stated), the IC50 was 23.9 µM (active).
With `O=S(=O)(NC1=NCCCCC1)c1ccc2sc(NS(=O)(=O)c3ccc4ccccc4c3)nc2c1` the “inhibition” value was -3.65% (inactive).
In the case of `O=C1C=CC(=O)c2c(O)c(N3CCN(CCO)CC3)c(Cl)c(O)c21`, the “inhibition” value is reported as 5.58% (inactive).
In the case of `COc1ccc(NC2CCCN(C(=O)C3(C)CCCCC3)C2)cc1` (configuration not stated), the IC50 is reported as 67.2 µM (active).
For `c1ccc(-c2ccccc2OCCN2CCOCC2)cc1`, the “inhibition” value was 21.1% (inactive).
In the case of `COc1ccc(-n2c(SCC(=O)C(C)(C)C)nc3c(sc(=S)n3-c3ccccc3)c2=O)c(OC)c1`, the “inhibition” value is reported as 4.76% (inactive).
With `COc1cc(C(C[N+](=O)[O-])c2c(N)n(C)c(=O)n(C)c2=O)ccc1O` (configuration not stated) the “inhibition” value was 28.1% (inactive).
In the case of `COc1ccc(CN(C)CC(=O)Nc2ccc(Cl)cc2C(F)(F)F)c(OC)c1`, the “inhibition” value is reported as 15.9% (inactive).
With `O=C(Nc1ccccc1Cl)/C(Cl)=C(\Cl)S(=O)c1ccccc1` (configuration not stated) the “inhibition” value was 5.09% (inactive).
In the case of `Cc1cc(C)c(S(=O)(=O)Nc2ccc(O)cc2)c(C)c1`, the IC50 is reported as 68.4 µM (active).
In the case of `Nc1ccc(N2CCN(C(=O)c3cccs3)CC2)cc1`, the IC50 is reported as 22.1 µM (active).
For `Cc1nc(Cc2nnc(SCC(=O)N3CCN(c4ccc(O)cc4)CC3)o2)cs1`, the IC50 was 30.6 µM (active).
With `CC1N(C)c2cccc3cccc(c23)N1C` the IC50 was 21 µM (active).
For `COc1ccc(/C=N/NC(=O)c2cccc(S(=O)(=O)N3CCCC3)c2)cc1O`, the IC50 was 55.4 µM (active).
With `CCn1c(SCC(=O)Nc2ccc(N(C)C)cc2)nnc1-c1cccc(C)c1` the IC50 was 70.3 µM (active).
With `CCOC(=O)C1(C)C=C(Nc2ccc(O)cc2)C(=O)N1c1ccc(O)cc1` (configuration not stated) the IC50 was 19.6 µM (active).
For `O=C(CSc1ccc2ccccc2c1)N1CCN(c2ccc(O)cc2)CC1`, the IC50 was 46.5 µM (active).
In the case of `COc1cc(/C=N/NC(=O)c2cn(-c3cccc(C)n3)cn2)ccc1O`, the IC50 is reported as 37.3 µM (active).
With `CCN1CCN(CCOc2cccc(Cl)c2Cl)CC1` the “inhibition” value was 20.8% (inactive).
In the case of `O=C1CCC(C2CCc3cc(O)ccc3C2)C1` (configuration not stated), the IC50 is reported as 77.7 µM (active).
With `COc1cc(/C=C2\SC(=S)N(NC(=O)c3cccc(O)c3)C2=O)ccc1O` the IC50 was 67.5 µM (active).
For `CN(Cc1ccccc1)C(=O)C1CCCN(Cc2ccc(Cl)cc2)C1` (configuration not stated), the “inhibition” value was 13.7% (inactive).
With `CCN1CCN(C(=S)NCC2CCCO2)CC1` (configuration not stated) the “inhibition” value was 14.7% (inactive).
For `COc1cccc(-c2ncc3ccccn23)c1`, the “inhibition” value was 16.3% (inactive).
For `CCOc1cc(/C=C/c2cccc[n+]2C)ccc1O`, the IC50 was 27.2 µM (active).
For `Cc1[nH]nc(-c2ccc(O)cc2O)c1Oc1ccccc1`, the IC50 was 34.3 µM (active).
With `CCOc1cc(/C=N/NC(=O)c2ccccc2-n2cccc2)ccc1O` the IC50 was 44.9 µM (active).
With `C#CCOCCOCCOCCNc1nc(N2CCN(C(=O)C([C@@H](C)O)n3cc([C@@H](N)CCCCN)nn3)CC2)nc(N2CCN(C(=O)[C@H](CCCN=C(N)N)n3cc(C(N)[C@@H](C)CC)nn3)CC2)n1` (some centres not stated) the “inhibition” value was 1.38% (inactive).
In the case of `COc1cc(C2NC(=O)C(C#N)=C(Nc3cccc(C)c3)S2)ccc1O` (configuration not stated), the “inhibition” value is reported as 17.9% (inactive).
With `COc1ccc(C(=O)/C=C/c2ccc(O)cc2)c2c1CC(O)C(C)(C)O2` (configuration not stated) the IC50 was 52.3 µM (active).
For `Nc1ccc(N2CCOCC2)c(Cl)c1`, the IC50 was 51.3 µM (active).
For `Cc1cc2nc(/N=C(\N)NC(=O)N3c4ccccc4Sc4ccccc43)nc(C)c2cc1C`, the “inhibition” value was 17.8% (inactive).
In the case of `Cc1ccc(C2=NN=C(NC(=O)CSc3nncn3C)SC2)cc1`, the “inhibition” value is reported as 8.11% (inactive).
In the case of `O=C(N/N=C/c1ccc(O)c(O)c1)c1cccc(S(=O)(=O)N2CCCCC2)c1`, the IC50 is reported as 72.8 µM (active).
In the case of `Cc1cccc(N2CCC(N=CN(C)C)=N2)c1`, the IC50 is reported as 27.8 µM (active).
With `O=C(Nc1ccc(C2=NCCN2)cc1)c1ccc(C(=O)Nc2ccc(C3=NCCN3)cc2)c(Cl)c1` the “inhibition” value was 6.39% (inactive).
With `COc1cc(/C=C/C(=O)OCC(=O)N2CCN(C(=O)c3ccco3)CC2)ccc1O` the IC50 was 33.8 µM (active).
For `COc1cc(-c2nc3ccccc3s2)ccc1O`, the IC50 was 18.2 µM (active).
For `COc1cccc(OC)c1NC(=O)CN1CCN(C)CC1`, the “inhibition” value was 25.3% (inactive).
For `CCn1c(=O)c(C(=O)CN(C)Cc2cccc(OC)c2OC)c(N)n(Cc2ccccc2)c1=O`, the “inhibition” value was 26.9% (inactive).
With `CN(C)/C=C1\NC(=S)N(c2ccccc2)C1=O` the IC50 was 71.9 µM (active).
With `COc1cccc(CN2CCC(C(=O)N3CCC(C)CC3)CC2)c1` the “inhibition” value was 16.9% (inactive).
With `COc1ccc(C=Nc2ccc3[nH]ncc3c2)c(O)c1` the IC50 was 38.4 µM (active).
For `COc1ccc(N2CCN(C(=O)CCCn3c(=O)c4cccn4c4cccnc43)CC2)cc1`, the “inhibition” value was 23.6% (inactive).
For `Cc1ccc(-n2sc3ccccc3c2=O)cc1`, the “inhibition” value was 10.3% (inactive).
With `O=C1NC(=S)S/C1=C\c1cc(Cl)cc(Cl)c1O` the “inhibition” value was 22.8% (inactive).
In the case of `OC1CNc2c(ccc3ccccc23)C1` (configuration not stated), the IC50 is reported as 16.5 µM (active).
In the case of `COC(=O)c1c(NC(=O)CCNCc2ccco2)sc2c1CCC2`, the “inhibition” value is reported as 18.9% (inactive).
